# Measurements: PubChem BioAssay AID504904 (The Scripps Research Institute Molecular Screening Center, 2011)
# Some of the results follow. Unmarked numbers belong to inactive results. The source made the active and inactive calls. No stated cut-off is given here; in the data, active means activation above about 18%; inactive means the rest.
# Molecular target: Mu-type opioid receptor (Homo sapiens) + Delta-type opioid receptor (Homo sapiens) (UniProt P35372+P41143)
# Assay: OPRM1-OPRD1 heterodimer formation agonism – cell-based, luminescence, confirmation (AID 504904);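 further: 0% = vehicle-treated cells and 100% = reference agonist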
# Settings: cells, MOR-DOR heterodimerization, luminescence complementation; at 9.3 µM; stronger effect = higher value
# Chain of Mu-type opioid receptor (Homo sapiens) + Delta-type opioid receptor (Homo sapiens) (P35372 whole entry, looked up): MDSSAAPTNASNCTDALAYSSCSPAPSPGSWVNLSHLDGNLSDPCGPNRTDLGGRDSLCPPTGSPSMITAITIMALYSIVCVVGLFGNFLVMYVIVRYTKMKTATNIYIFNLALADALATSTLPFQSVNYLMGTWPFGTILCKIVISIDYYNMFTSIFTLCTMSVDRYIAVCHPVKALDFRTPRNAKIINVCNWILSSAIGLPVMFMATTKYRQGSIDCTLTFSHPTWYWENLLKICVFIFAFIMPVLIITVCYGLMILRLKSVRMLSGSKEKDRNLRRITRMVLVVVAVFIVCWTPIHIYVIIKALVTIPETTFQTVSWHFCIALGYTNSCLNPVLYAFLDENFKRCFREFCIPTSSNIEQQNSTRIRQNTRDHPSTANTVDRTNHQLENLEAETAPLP
# Chain of Mu-type opioid receptor (Homo sapiens) + Delta-type opioid receptor (Homo sapiens) (P41143 whole entry, looked up): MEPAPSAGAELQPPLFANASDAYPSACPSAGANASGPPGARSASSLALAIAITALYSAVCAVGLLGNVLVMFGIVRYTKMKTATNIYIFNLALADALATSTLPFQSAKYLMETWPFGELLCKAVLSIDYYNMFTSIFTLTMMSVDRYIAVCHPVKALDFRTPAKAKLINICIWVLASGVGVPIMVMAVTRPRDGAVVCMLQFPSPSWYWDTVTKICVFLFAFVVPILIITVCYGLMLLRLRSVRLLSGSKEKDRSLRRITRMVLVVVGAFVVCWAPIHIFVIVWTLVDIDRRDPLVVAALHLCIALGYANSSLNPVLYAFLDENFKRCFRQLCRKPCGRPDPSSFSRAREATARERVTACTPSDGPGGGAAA
row,Structure (SMILES),activation
1,CN1CCN(c2ccc([N+](=O)[O-])c(Sc3nc4ccccc4[nH]3)c2)CC1,1.22%
2,CC(c1cccnc1)N(CCN(C)C)C(=O)Nc1ccc(Cl)c(Cl)c1 (stereo unspecified),-0.05%
3,CCc1ccc(C(CNc2nc(C(F)(F)F)nc3ccccc23)N(C)C)cc1 (stereo unspecified),42.4% (active)
4,CC1CCCN(CCOCCOc2ccccc2-c2ccccc2)C1 (stereo unspecified),1.28%
5,COc1ccc(C2Nc3ccccc3C(=O)N2c2ccc(F)cc2)cc1Cn1nnc2ccccc21 (stereo unspecified),0.83%
6,CN(C)C(CNC(=O)c1ccc(S(=O)(=O)NCc2ccco2)cc1)c1ccccc1 (stereo unspecified),16.7%
7,Clc1ccc(COn2c(-c3ccc(Cl)cc3Cl)nc3ncccc32)cc1,2.83%
8,Cc1cc(C)cc(C(=O)N(CCc2ccccc2)C2=CC3CCC(C2)N3C)c1 (stereo unspecified),137% (active)
9,COc1ccc(-n2nnnc2-c2nc3ccccc3s2)cc1,3.47%
10,CN(CC(=O)Nc1ccc(Cl)cc1)C(=O)c1ccc(COc2ccccc2)cc1,0.49%
11,O=C(Nc1ccc(OC(F)(F)F)cc1)c1ccc2c(c1)no[n+]2[O-],13.3%
12,COc1ccccc1C(CNC(=O)c1ccc(C)c(S(=O)(=O)N2CCCCC2)c1)N(C)C (stereo unspecified),3.98%
13,COC(=O)c1ccc(C23CC4(C2)[C@H](CN(Cc2cccnc2)[C@@H]4c2ccccc2)C3c2ccc(Cl)nc2)cc1 (stereo partly specified),17.2%
14,O=C(NCc1cn2ccsc2n1)Nc1ccc(Cl)cc1,7.03%
15,Cc1ccc(O)c(NC(=S)NC(=O)COc2ccc(Br)cc2)c1,2.92%
16,Cc1ccc(Nc2ccccc2N)cc1,3.92%
17,Cc1ccc(-n2c(SCC(=O)NCCC3=CCCCC3)nc3n[nH]c(C)c3c2=N)cc1Cl,2.44%
18,COc1cccc(/C=N/Nc2cc(C)nc(-c3ccccc3O)n2)c1O,-1.59%
19,CCC(C(=O)OCC(=O)Nc1ccc(C(=O)Nc2ccc(OC)cc2)cc1)c1ccccc1 (stereo unspecified),4.73%
20,CN(C)C(CNC(=O)Cc1ccc([N+](=O)[O-])cc1)c1ccccc1 (stereo unspecified),164% (active)
21,Cc1ccc(CN(C(=O)c2sc3ccccc3c2Cl)C2CCS(=O)(=O)C2)cc1 (stereo unspecified),24.1% (active)
